Compound activity: PubChem, The Scripps Research Institute Molecular Screening Center
DAX1 inh-1: DAX1 (NR0B1) inhibition, primary screen; HEK293T StAR-luciferase reporter, SF-1/DAX-1 repression relief; inhibition, % at 6.8 µM; actives 1.1% (n = 370,000);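 active means inhibition above the mean over all tested compounds plus 3 SD, cut at about 3.6% in these data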;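 further: 0% = DAX-1 cells with DMSO and 100% = cells lacking DAX-1 with DMSO; higher inhibition means more luminescence from relief of DAX-1 repression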
ssDAF-12 act: activates DAF-12 receptor from parasite S. stercoralis; activation, % at 6.8 µM; actives 1% (n = 370,000); HEK293 ssDAF-12/GRIP1 lit1-tk-luc reporter, luminescence; % of 3 µM dafachronic acid response; AID 652126;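 active means activation above the mean over all tested compounds plus 3 SD, cut at about 0.9% in these data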;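 further: 0% = DMSO-only wells and 100% = 3 µM delta7-dafachronic acid wells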
AHR activator: activators of human aryl hydrocarbon receptor. AID 2796. AHR-responsive luciferase reporter cells, luminescence. activation, % at 5 µM. P35869. actives 2.5% (n = 320,000); in the data active means activation above about 47%;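 further: 0% = vehicle wells and 100% = reference agonist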
hcDAF-12 act: H. contortus DAF-12 activation, primary screen; actives 1.4% (n = 370,000); activation, % at 6.8 µM; HEK293 hcDAF-12 lit1-tk-luc reporter, luminescence; 0% DMSO, 100% Δ7-dafachronic acid;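 active means activation above the mean of all tested compounds plus 3 SD, cut at about 5.5% in these data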;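 further: 100% = response to 3 µM Δ7-dafachronic acid high control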
hgDAF-12 ag: hgDAF-12 agonism, primary luciferase screen; HEK293 GAL4-hgDAF12 UAS-luciferase reporter, agonist luminescence; normalized to butyrate control; activation, % at 6.8 µM; actives 1.8% (n = 370,000);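 active means activation above a cutoff set at the mean of all screened compounds plus 3 SD, cut at about 10% in these data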;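 further: 0% = DMSO wells and 100% = sodium butyrate wells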
DAX1 inh-2: inhibitors of human orphan nuclear receptor DAX1 (NR0B1); HEK293 Gal4-DAX1 luciferase reporter, luminescence; actives 0.99% (n = 340,000); AID 504766; inhibition, % at 6.75 µM;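 active means inhibition above the mean over all tested compounds plus 3 SD, cut at about 4.2% in these data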;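 further: 0% = DAX1-transfected cells with DMSO and 100% = empty-vector control cells with DMSO; inhibition shows as a rise in luminescence from relieved DAX1 repression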
Target sequence (P51843 207-470 limits assumed): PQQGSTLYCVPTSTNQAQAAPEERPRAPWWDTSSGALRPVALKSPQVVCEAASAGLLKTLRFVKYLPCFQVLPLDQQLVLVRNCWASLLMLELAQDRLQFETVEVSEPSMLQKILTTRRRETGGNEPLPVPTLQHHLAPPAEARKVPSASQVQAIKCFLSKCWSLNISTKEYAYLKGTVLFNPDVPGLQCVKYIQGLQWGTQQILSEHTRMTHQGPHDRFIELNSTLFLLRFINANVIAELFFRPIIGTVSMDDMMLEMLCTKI
DAX1 conf: NR0B1 (human) inhibition, confirmation; HEK293T StAR-promoter luciferase reporter, SF-1/DAX-1 repression; actives 87% (n = 2,400); shares compounds with DAX1 inh-1; AID 652134; inhibition, % at 6.8 µM;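 active means inhibition above the average of every tested compound plus 3 SD, cut at about 3.8% in these data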;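 further: 0% = DAX-1 cells with DMSO and 100% = no DAX-1 control cells with DMSO; active compounds raise luminescence by relieving repression of the StAR reporter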
SF1 AF2mut Luc: nonselective inhibitor or artifact in SF-1 mutant DAX1 counter-screen | HEK293 StAR-luciferase, SF-1 AF2 mutant, luminescence | actives 78% (n = 2,400) | inhibition, % at 6.8 µM | shares compounds with DAX1 inh-1 | AID 652136;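 active means inhibition above the mean of all tested compounds plus 3 SD, cut at about 3% in these data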;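 further: 0% = DAX-1 transfected cells with DMSO and 100% = cells without DAX-1 with DMSO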
An asterisk follows results filed as active; . = no result shown. Most compounds without a hit are left out; they make up all but 5.7% or so of the library.

SMILES	DAX1 inh-1	ssDAF-12 act	AHR activator	hcDAF-12 act	hgDAF-12 ag	DAX1 inh-2	DAX1 conf	SF1 AF2mut Luc
COc1cc(NC(=O)CCCN2C(=O)NC(C)(C)C2=O)cc(OC)c1	4.8*	-1	3	0	-3	1	2	0
O=C(CCS(=O)(=O)c1ccccc1)NC1CCCCC1	4.7*	-1	11	0	3	0	5.8*	4.0*
COc1ccc(/C(N)=N/OC(=O)C2CCCCC2)cc1	5.9*	0	-6	0	9	1	8.9*	5.8*
N#Cc1cc(F)cc(OCCCN2CCC(C(O)(c3ccccc3)c3ccccc3)CC2)c1	0	-1	.	0	0	.	.	.
CCOC(=O)c1ccc2nc(NC(=O)C(C)C)sc2c1	4.6*	0	10	1	13*	2	4	2
COc1ccc(-c2csc(-c3ccc(C(=O)O)cc3)n2)cc1	4.7*	1	1	4	12*	3	12*	7.0*
O=C(Nc1ccc(F)c(Cl)c1)N1CCCCCC1	4.7*	0	12	1	5	1	5.2*	5.8*
Cn1c2ccccc2c(=O)c2cc(C#Cc3ccc(N)cc3)ccc21	0	-1	9	0	1	-1	.	.
CCOc1ccc(C(=O)C(C)OC(=O)CN2C(=O)NC(C)(C)C2=O)cc1 (stereo not drawn)	2	-1	0	0	-2	-2	.	.
CC(=O)Nc1nc(C)c(CCC2OCCO2)c(=O)[nH]1	0	-1	1	-2	1	0	.	.
N#CC(c1ccc(Cl)cc1)c1ccc(Cl)nn1 (stereo not drawn)	0	-2	-1	0	0	1	.	.
CCc1noc(C)c1C(=O)NNC(=O)COc1ccc(Br)cc1	0	-1	4	-1	1	0	.	.
O=C(NCc1ccccc1)C(c1ccccc1)n1c(-c2ccncc2)nc2ccccc21 (stereo not drawn)	1	-1	.	1	0	.	.	.
COc1ccc(-c2nc3ccccc3[nH]2)cc1	6.8*	0	-4	5.8*	12*	-2	15*	6.1*
COc1cc2cc(C(=O)NC(C)c3cccc4ccccc34)c(N)nc2cc1OC (stereo not drawn)	5.1*	-1	.	-3	2	.	2	-1
O=C(Nc1nnc(C2CC2)s1)C1COc2ccccc2O1 (stereo not drawn)	5.7*	-1	0	3	12*	2	11*	5.5*
O=C(Nc1ccncc1)c1cccc(S(=O)(=O)N2CCc3ccccc32)c1	-7	-2	-1	-4	-6	-4	.	.
COc1ccccc1NC(=O)C(C)OC(=O)CSCC(=O)Nc1cc(C)on1 (stereo not drawn)	-1	-1	12	0	0	0	.	.
CCOC(=O)c1ccc2nc(NC(=O)c3ccco3)sc2c1	3	0	11	4	10	-1	.	.
COc1ccc(NC(=O)c2ccc3c(c2)OCCO3)cc1OC	1	0	16	5	8	1	.	.
CC(=O)Nc1ccc(-c2ccnc3c2CC(C(=O)NCc2ccccc2)O3)cc1 (stereo not drawn)	4.5*	0	.	1	-6	.	9.6*	-7
CC(C)OC(=O)c1ccc2ccc(-c3ccccc3)nc2c1	8.4*	1	.	2	9	.	15*	7.3*
Cc1ccnc(NC(=O)c2ccc(S(=O)(=O)N3CCC(C)CC3)cc2)c1	11*	0	-1	4	11*	2	13*	7.6*
Nc1nnnn1/N=C/c1ccccc1OCc1ccc(Cl)cc1	-1	-2	5	-3	-2	1	.	.
O=C(NCc1ccccn1)c1cccc(S(=O)(=O)N2CCCCC2)c1	4.7*	-1	-1	1	4	0	2	2
SMILES	DAX1 inh-1	ssDAF-12 act	AHR activator	hcDAF-12 act	hgDAF-12 ag	DAX1 inh-2	DAX1 conf	SF1 AF2mut Luc
CC1CCN(C(=O)CNC(=O)c2ccc(Br)o2)CC1	4.9*	0	6	5	9	2	3	2
CCOC(=O)C1CCN(C(=O)c2cc3cc4ccc(C)cc4nc3o2)CC1	7.5*	0	3	2	7	0	8.0*	4.9*
CCC(C)(C(=O)NC1CCCCC1)N(Cc1cccs1)C(=O)c1ccccn1 (stereo not drawn)	0	-1	0	0	-2	1	.	.
CCCCCCCCN1C(=O)[C@@H](CC(=O)NCCCN2CCCC2=O)C[C@@]2(C(=O)OC)C1=C[C@H](C(C)(C)C)O[C@@H]2C	0	-1	.	-1	-3	.	.	.
COc1ccc(NC(=O)Cn2c(C(C)C)nc(C)cc2=O)cc1Cl	1	-1	4	-1	0	3	.	.
CCOC(=O)c1cnc2c(-c3ccccc3)cnn2c1N	5.6*	0	-10	4	12*	4	17*	12*
CC(=O)Nc1cccc(C(=O)OCC(=O)c2ccccc2Cl)c1	5.1*	0	2	4	10	3	7.3*	5.6*
C[C@@H]1CN([C@@H](C)CO)C(=O)CCCn2nncc2CO[C@@H]1CN(C)C(=O)c1ccccc1	0	-1	.	-1	0	0	.	.
Cc1cccc(NC(=O)NC2CCCCCCC2)c1	5.7*	0	.	1	8	1	4.9*	3.6*
Cc1nc2ccc(NC(=O)CS(=O)(=O)c3ccccc3)cc2s1	6.0*	0	4	1	7	1	5.6*	3.0*
CCCCn1nc(CC(=O)NCCN(CC)CC)c2ccccc2c1=O	0	-1	-1	1	-2	1	.	.
CC(C)C(C(=O)NCc1ccccc1)N1CCN(CCN2CCOCC2)CC1 (stereo not drawn)	0	-1	.	0	-1	.	.	.
CC1CCN(c2ccc3nnc(CCC(=O)Nc4cccc(F)c4)n3n2)CC1	0	-1	-3	-3	-3	0	.	.
Cc1[nH]c2ccc(C(=O)NC3CCC(C)CC3)cc2c1C (stereo not drawn)	5.4*	-1	8	4	13*	2	6.8*	3.3*
O=C(COC(=O)c1ccc(S(=O)(=O)N2CCCCC2)cc1)NCc1ccc(F)cc1	0	0	.	-2	-1	2	.	.
CC(C)(C)c1cc(NC(=O)c2cccs2)no1	11*	1	15	4	11*	0	12*	7.2*
CCN1CCN(C(=O)C(N)Cc2ccccc2)CC1 (stereo not drawn)	1	-1	5	3	1	3	.	.
CC1(C)CC(=O)C=C(c2ccc(-c3ccc4[nH]ccc4c3)cc2)C1=O	5.3*	0	.	4	7	-1	12*	0
